# Data from PubChem BioAssay.
# Records with an inconclusive call do not appear. Calls of active or inactive are those of the source.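 Rule for the calls, unless noted: active = normalized viability below 100% at a tested concentration; inactive = the rest.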
# Columns and labels:
# [1] = growth inhibition of DIPG glioma cells, dose response, cell-based, SU-DIPG-XVII, MIPE5.0, CellTiter-Glo, qHTS (AID 1347060; cut-off not given, nearly all actives have AC50 up to about 26 µM;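 for AC50: cells exposed to compound for 48 hours before viability readout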); settings: SU-DIPG-XVII viability, CellTiter-Glo ATP luminescence
# [2] = growth inhibition of DIPG glioma cells, dose response, cell-based, JHH-DIPG-1, MIPE4.0, CellTiter-Glo, qHTS (AID 1347062; cut-off not given, nearly all actives have AC50 up to about 27 µM;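 for AC50: cells exposed to compound for two days before readout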); settings: JHH-DIPG-1 viability, CellTiter-Glo ATP luminescence
# [3] = growth inhibition of DIPG glioma cells, dose response, cell-based, SU-DIPG-IV, MIPE4.0, CellTiter-Glo, qHTS (AID 1347063; cut-off not given, nearly all actives have AC50 up to about 30 µM;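 note: compound exposure lasted 48 hours before the viability readout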); settings: SU-DIPG-IV viability, CellTiter-Glo ATP luminescence
# [4] = growth inhibition of DIPG glioma cells, dose response, cell-based, SU-DIPG-XIII, MIPE5.0, CellTiter-Glo, qHTS (AID 1347064; cut-off not given, nearly all actives have AC50 up to about 23 µM;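 for AC50: cells exposed to compound for 48 hours before the viability read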); settings: SU-DIPG-XIII viability, CellTiter-Glo ATP luminescence
# [5] = SU-DIPG-VI glioma cell viability, MIPE4.0 library, CellTiter-Glo luminescence, qHTS (AID 1347066; cut-off not given, nearly all actives have AC50 up to about 30 µM;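 note: cells exposed to compound for 48 hours before readout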); settings: CellTiter-Glo ATP luminescence
# [6] = JHH-DIPG-1 glioma cell viability, MIPE5.0 library, CellTiter-Glo luminescence, qHTS (AID 1347067; cut-off not given, nearly all actives have AC50 up to about 26 µM;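 note: cells exposed to compound for 48 hours before readout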); settings: JHH-DIPG-1 glioma viability, CellTiter-Glo ATP luminescence
# [7] = SU-DIPG-XXV glioma cell viability, MIPE5.0 library, qHTS (AID 1347068; cut-off not given, nearly all actives have IC50 up to about 30 µM;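 for IC50: cells exposed to compound for 48 hours before viability readout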)
# [8] = sensitizers of A549 cells to miR-34 induction, primary screen, imaging, A549 dox-inducible miR-34, nuclei and caspase counts (AID 1347080;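 active = compounds whose cell count with miR-34 switched on is under 0.7 times the count with it off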); settings: A549 miR-34 inducible, Hoechst nuclei count, 48 h
# [9] = survival rescue of mitochondrial mutant cells in low glucose, primary screen, MELAS cybrids, Rieske KO mouse fibroblasts, CellTiter-Glo (AID 1508586;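 active = mean z-score across replicates of 1.96 or higher in either the MELAS or the Rieske mutant cell line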;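 note: z relative to plate mean and SD of compound and empty wells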)
# [10] = viability loss in pontine glioma line – cell-based, SU-DIPG-XXV, MIPE5.0, CellTiter-Glo, qHTS, dose response (AID 1347065; cut-off not given, nearly all actives have AC50 up to about 26 µM;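 note: cells exposed to compound for 48 hours before ATP readout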); settings: CellTiter-Glo ATP luminescence
# [11] = ovarian cancer cell viability with rucaparib, profiling panel, oncology-focused library, rucaparib conditional (AID 1508598); settings: patient-derived ovarian cancer cells, CellTiter-Glo viability, 144 h, stronger effect = lower value
structure (smiles),measurement,setting,value
O=C(O)C1=CO[C@@H](O[C@@H]2O[C@H](CO)[C@@H](O)[C@H](O)[C@H]2O)[C@@H]2C(CO)=CC[C@H]12,outcome,[1],inactive
same,outcome,[2],inactive
same,outcome,[3],inactive
same,outcome,[4],inactive
same,outcome,[5],inactive
same,outcome,[6],inactive
same,outcome,[7],inactive
COc1cccc(Nc2c(C(N)=O)cnc3c(C)cc(S(=O)(=O)c4cccc(C(=O)N(C)C)c4)cc23)c1,outcome,[1],inactive
same,outcome,[2],inactive
same,outcome,[3],inactive
same,outcome,[4],inactive
same,outcome,[5],inactive
same,outcome,[6],inactive
same,outcome,[7],inactive
same,fold change,"[8]; stronger effect = lower value, cell number ratio, induced over uninduced",0.95 (inactive)
same,fold change,[8]; measured here: relative caspase fold change +Dox/-Dox,0.8
same,cell count,"[8]; measured here: total cells with miR-34 induction, stronger effect = lower value",9130
same,cell count,[8]; measured here: total cells without miR-34 induction,9610
same,z-score,"[9]; MELAS cybrid survival, CellTiter-Glo 48 h, stronger effect = higher value",-0.192 (inactive)
same,z-score,"[9]; Rieske KO mouse fibroblast survival, CellTiter-Glo 72 h",-1.7
COc1cc(OC)c(/C=C/S(=O)(=O)Cc2ccc(OC)c(NCC(=O)O)c2)c(OC)c1,AC50,[1],93.4 nM (active)
same,AC50,[2],935 nM (active)
same,AC50,[3],26.4 nM (active)
same,AC50,[4],295 nM (active)
same,AC50,[10],118 nM (active)
same,AC50,[6],118 nM (active)
same,IC50,[7],66.1 nM (active)
same,viability,"[11]; at 0.000305 µM, OCI-C5x cells, with rucaparib 10 µM, 100% = cells with rucaparib alone",110% (inactive)
same,viability,"[11]; at 0.000305 µM, OCI-C5x cells, without rucaparib",120% (inactive)
same,viability,"[11]; at 0.000305 µM, OCI-P5x cells, with rucaparib 20 µM, 100% = cells with rucaparib alone",106% (inactive)
same,viability,"[11]; at 0.000305 µM, OCI-P5x cells, without rucaparib",75.1% (active)
same,viability,"[11]; at 0.00122 µM, OCI-C5x cells, with rucaparib 10 µM, 100% = cells with rucaparib alone",114% (inactive)
same,viability,"[11]; at 0.00122 µM, OCI-C5x cells, without rucaparib",111% (inactive)
same,viability,"[11]; at 0.00122 µM, OCI-P5x cells, with rucaparib 20 µM, 100% = cells with rucaparib alone",102% (inactive)
same,viability,"[11]; at 0.00122 µM, OCI-P5x cells, without rucaparib",104% (inactive)
same,viability,"[11]; at 0.00488 µM, OCI-C5x cells, with rucaparib 10 µM, 100% = cells with rucaparib alone",107% (inactive)
same,viability,"[11]; at 0.00488 µM, OCI-C5x cells, without rucaparib",115% (inactive)
same,viability,"[11]; at 0.00488 µM, OCI-P5x cells, with rucaparib 20 µM, 100% = cells with rucaparib alone",103% (inactive)
same,viability,"[11]; at 0.00488 µM, OCI-P5x cells, without rucaparib",101% (inactive)
same,viability,"[11]; at 0.0195 µM, OCI-C5x cells, with rucaparib 10 µM, 100% = cells with rucaparib alone",91.1% (active)
same,viability,"[11]; at 0.0195 µM, OCI-C5x cells, without rucaparib",88% (active)
same,viability,"[11]; at 0.0195 µM, OCI-P5x cells, with rucaparib 20 µM, 100% = cells with rucaparib alone",94.8% (active)
same,viability,"[11]; at 0.0195 µM, OCI-P5x cells, without rucaparib",61.6% (active)
same,viability,"[11]; at 0.0781 µM, OCI-C5x cells, with rucaparib 10 µM, 100% = cells with rucaparib alone",53.4% (active)
same,viability,"[11]; at 0.0781 µM, OCI-C5x cells, without rucaparib",45% (active)
same,viability,"[11]; at 0.0781 µM, OCI-P5x cells, with rucaparib 20 µM, 100% = cells with rucaparib alone",73.5% (active)
same,viability,"[11]; at 0.0781 µM, OCI-P5x cells, without rucaparib",23.1% (active)
same,viability,"[11]; at 0.313 µM, OCI-C5x cells, with rucaparib 10 µM, 100% = cells with rucaparib alone",50.7% (active)
same,viability,"[11]; at 0.313 µM, OCI-C5x cells, without rucaparib",35.9% (active)
same,viability,"[11]; at 0.313 µM, OCI-P5x cells, with rucaparib 20 µM, 100% = cells with rucaparib alone",56.6% (active)
same,viability,"[11]; at 0.313 µM, OCI-P5x cells, without rucaparib",20.6% (active)
same,viability,"[11]; at 1.25 µM, OCI-C5x cells, with rucaparib 10 µM, 100% = cells with rucaparib alone",37.8% (active)
same,viability,"[11]; at 1.25 µM, OCI-C5x cells, without rucaparib",32.9% (active)
same,viability,"[11]; at 1.25 µM, OCI-P5x cells, with rucaparib 20 µM, 100% = cells with rucaparib alone",54.9% (active)
same,viability,"[11]; at 1.25 µM, OCI-P5x cells, without rucaparib",14.5% (active)
same,viability,"[11]; at 5 µM, OCI-C5x cells, with rucaparib 10 µM, 100% = cells with rucaparib alone",36.1% (active)
same,viability,"[11]; at 5 µM, OCI-C5x cells, without rucaparib",29% (active)
same,viability,"[11]; at 5 µM, OCI-P5x cells, with rucaparib 20 µM, 100% = cells with rucaparib alone",52% (active)
same,viability,"[11]; at 5 µM, OCI-P5x cells, without rucaparib",12.1% (active)
COc1ccc(S(=O)(=O)N(C(C)=O)c2ccccc2/C=C/c2cc[n+]([O-])cc2)cc1,AC50,[1],1480 nM (active)
same,AC50,[2],935 nM (active)
same,AC50,[3],372 nM (active)
same,AC50,[4],2630 nM (active)
same,AC50,[10],1180 nM (active)
same,AC50,[6],1860 nM (active)
Cc1cc(OCCCS(C)(=O)=O)cc(C)c1-c1cccc(COc2ccc3c(c2)OC[C@H]3CC(=O)O)c1,outcome,[1],inactive
same,outcome,[2],inactive
same,outcome,[3],inactive
same,outcome,[4],inactive
same,outcome,[10],inactive
same,outcome,[6],inactive
same,outcome,[7],inactive
